# Compound activity: PubChem, several laboratories
# SMARCA2 act = increases SMARCA2 function in MMTV reporter cells; activation, % at 9.1 µM; 1% of 370,000 active; MG213 cells, MMTV-luciferase reporter, dexamethasone, overnight; AID 652017; in the data active means activation above about 7.8%;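 further: 0% = vehicle wells and 100% = reference activator wells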
# SKN-1 inh = inhibitors of C. elegans SKN-1. inhibition, % at 21.8 µM. AID 624304. 0.49% of 360,000 active. C. elegans VP596 Pgst-4::GFP/RFP ratio, acrylamide-induced, 24 h;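 active means interference check ratio from 0.5 to 1.5 plus GFP to RFP signal ratio inhibition reaching or exceeding a fixed threshold, cut at about 30% in these data, passing the limit was not always enough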
# Vif imaging = inhibitors of HIV Vif. HEK293T cells, Vif self-association by quenched fluorescence, imaging, 24 h. 0.35% of 340,000 active. inhibition, % at 7.49 µM. AID 602346; in the data active means inhibition above about 50%, passing the limit was not always enough
# NadD block = NadD (S. aureus) enzyme inhibition; inhibition, % at 20 µM; purified NadD enzyme, colorimetric absorbance read-out; 0.78% of 360,000 active; in the data active means inhibition above about 26%
# esBAF inh = blocks esBAF chromatin remodeling in mouse ES cells; Bmi1-luciferase knock-in reporter, 24 h; 100% = twice the neutral-well signal; reporter increase, % at 12.5 µM; 2% of 350,000 active; AID 602393; in the data active means activation above about 40%;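 further: 0% = median of the plate's neutral control wells and 100% = double that signal; a rise in the Bmi1 reporter signal indicates esBAF inhibition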
# GRIN3A LBD mod = modulates the human NR3A ligand-binding domain | NR3A LBD differential scanning fluorimetry, Tm shift; 0% = protein alone, 100% = glycine-bound protein | Tm shift relative to glycine control, % at 25 µM | 2.5% of 340,000 active;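 active means melting temperature shift of at least 10% of the positive control shift, at one fixed dose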
# * hit, by the source's call; i = inactive; nt = not tested or not shown. Compounds with a hit are over-represented: about 5.2% of the library has one in this group of screens.
SMILES,SMARCA2 act,SKN-1 inh,Vif imaging,NadD block,esBAF inh,GRIN3A LBD mod
COCc1cccc(-c2csc(C(O)c3ccccc3)n2)c1 (stereo not given),-2,-4,nt,-7,53*,nt
CO[C@@H]1CN(C)C(=O)c2cc(NS(C)(=O)=O)ccc2OC[C@H](C)N(C(=O)C2CCCCC2)C[C@H]1C,nt,nt,nt,nt,-3,nt
Cc1cc(C)n2nc(SCc3nnc(SCc4ccccc4C)s3)nc2n1,-2,6,-1,-2,83*,0
COc1ccccc1OCCCOc1ccc(/C=C2\SC(=O)NC2=O)cc1OC,-2,0,-10,7,-4,-5
O=[N+]([O-])c1cccc(-c2nc(-c3cccs3)c(-c3cccs3)[nH]2)c1,-3,-2,7,13,-7,6
O=C(NCc1ccccc1)c1noc2c1CCCC2,5,11,nt,-7,23,2
C[C@@H]1CCCCO[C@@H](CN(C)C(=O)Cc2ccccc2)[C@@H](C)CN([C@@H](C)CO)C(=O)c2cc(N(C)C)ccc2O1,nt,nt,nt,nt,-4,nt
O=C(N/N=C/c1ccc(Cl)cc1)c1sccc1OCc1ccc(F)cc1,-1,5,16,0,-7,22*
CCCC#Cc1ccc2c(c1)O[C@H](CN(C)C(=O)C1CC1)[C@@H](C)CN([C@@H](C)CO)S2(=O)=O,nt,nt,nt,nt,5,nt
Cc1cccc(-c2ncc(S(=O)(=O)C(C)(C)C)c(N)n2)c1,-2,-4,-10,-1,68*,1
CCOC(=O)c1ccc(NC(=O)Cn2nnc(-c3ccccc3C)n2)cc1,-2,-6,-11,-9,0,13*
O=C(Nc1ccccn1)c1sc2cc([N+](=O)[O-])ccc2c1Cl,4,-8,3,25,42*,-1
CC(C)c1c(O)ccc2c1CC[C@H]1C(C)(C)CCC[C@]21C,-5,6,2,2,3,22*
CCCC(=O)N(CCN1CCOCC1)c1nc2c(OCC)cccc2s1,nt,40*,-5,0,6,0
Cc1ccccc1NC(=O)N(O)C1(C#N)CCCCC1,-1,0,6,-3,nt,15*
O=C(Nc1cccc(Cl)c1)Nc1ccon1,1,-14,nt,0,nt,0
O=C(C[C@@H]1C[C@H]2c3cc(NS(=O)(=O)c4ccc(F)cc4)ccc3O[C@H]2[C@H](CO)O1)NCC1CC1,nt,nt,nt,nt,6,nt
CCOc1cccc(C(=O)Nc2ccc(N3CCCC3)cc2)c1,1,9,0,8,8,-6
COc1ccccc1-n1nc(C)cc1N,-1,15,27,-13,-6,2
CC(C)NC(=O)N(C)C[C@@H]1OCCCC[C@H](C)Oc2ccc(NC(=O)Nc3ccc(F)cc3)cc2C(=O)N([C@H](C)CO)C[C@@H]1C,nt,nt,nt,nt,3,nt
CC(C)NC(=O)N[C@@H]1CC[C@H](CC(=O)N2CCCCC2)O[C@H]1CO,nt,nt,nt,nt,-1,nt
CC(C)c1ccc(NC(=S)NNC(=O)c2cccs2)cc1,4,0,1,6,nt,-3
O=C(N[C@@H]1CC[C@H](CCNS(=O)(=O)c2cccc(Cl)c2)O[C@H]1CO)c1ccccc1,nt,nt,nt,nt,2,nt
O=C(NCc1nc(-c2ccc(C(F)(F)F)cc2)no1)Nc1cc(Cl)cc(Cl)c1,-3,-26,-11,-6,-7,33*
CN(/N=C/c1c[nH]c2ccccc12)c1cnn(-c2ccc(F)c(Cl)c2)c(=O)c1Cl,-1,26,2,18,8,259*
SMILES,SMARCA2 act,SKN-1 inh,Vif imaging,NadD block,esBAF inh,GRIN3A LBD mod
Cc1cc(C)nc(NC(=O)/C=C/c2ccccc2Cl)c1,7,11,nt,-10,nt,-13
O=C(C[C@@H]1C[C@H]2c3cc(NC(=O)Cc4ccncc4)ccc3O[C@H]2[C@@H](CO)O1)NCc1ccc2c(c1)OCO2,nt,nt,nt,nt,-5,nt
CCc1ccc(CN(C)C(=O)c2cc(COc3ccc(OC)cc3Cl)on2)nc1,2,8,-1,0,46*,3
CCN(Cc1ccncc1)C(=O)c1cc(COc2c(F)cccc2F)on1,-3,12,1,-5,5,32*
COC(=O)CN1C(=S)N(c2ccc(OC)cc2)C(=O)/C1=C/c1ccc(OC)cc1,-1,-5,nt,-6,nt,-4
Cc1cccc(C(=O)N=c2sccn2C)c1[N+](=O)[O-],3,-6,-3,2,56*,2
C/C=C/c1ccc([C@@H]2[C@@H](CO)N(C(=O)C3CC3)[C@H]2CN(C)C(=O)CN(C)C)cc1,nt,nt,nt,nt,-3,nt
CNC(=O)C(=O)NCC1OCCN1S(=O)(=O)c1ccc(C)cc1 (stereo not given),-2,5,11,-3,6,11*
O=c1cc(CN2CCOCC2)c2ccc(O)c(O)c2o1,0,16,11,-3,4,2
C=CCN1C(=O)c2cccc3c(N4CCCCC4)ccc(c23)C1=O,2,-77,i,2,nt,-1
O=C(c1ccccn1)N1C[C@H]2[C@@H](c3ccccc31)[C@@H](CO)N2C(=O)Cc1ccccc1,nt,nt,nt,nt,2,nt
OC(c1ccc(F)cc1)c1ncc(-c2ccc3ccccc3c2)[nH]1 (stereo not given),7,9,nt,3,76*,nt
Nc1[nH]n2c(=O)cc(-c3ccccc3)nc2c1N=Nc1ccc(S(N)(=O)=O)cc1,-3,0,1,25,nt,26*
COc1ccc(NC(=O)N(C)C[C@@H]2Oc3ccc(NC(=O)CCC(F)(F)F)cc3C(=O)N([C@@H](C)CO)C[C@@H]2C)cc1,nt,nt,nt,nt,-5,nt
Cc1cccc(NC(=O)c2cc3ccccc3o2)c1,0,20,-4,-4,63*,-1
COc1cc2cc(NC(C)=O)cc(NCc3ccccc3)c2cc1OC,-4,2,i,-2,-4,12*
CCOC(=O)Cc1csc(N/N=C/c2cccc([N+](=O)[O-])c2)n1,-4,8,3,1,-1,-1
COc1ccc(Cl)cc1-c1nc(-c2ccc(NC(=O)c3ccncc3)cc2)no1,6,23,nt,2,2,26*
COc1ccc(C(=O)c2coc3ccc(O)cc23)cc1,2,20,-11,-10,-7,-2
CN1CCN(S(=O)(=O)c2ccc(NC(=O)c3ccc(F)cc3)cc2)CC1,2,1,1,4,-5,1
N#CC1=C(N)Nc2nc3ccccc3n2C1c1ccc(Cl)cc1 (stereo not given),-1,5,-1,5,nt,38*
O=C(N/N=C/C(Cl)=C\c1ccccc1)c1cnccn1,0,-22,18,-3,nt,-7
CN(C)c1ccc(C(=O)OCC(=O)Nc2ccc(S(N)(=O)=O)cc2)cc1,-1,18,6,4,-3,2
C[C@@H]1CN([C@@H](C)CO)C(=O)c2cc(C#CC3CCCC3)cnc2O[C@@H]1CN(C)C(=O)c1ccncc1,nt,nt,nt,nt,-64,nt
